# Screens: PubChem BioAssay, The Scripps Research Institute Molecular Screening Center
# Hits are enriched below; roughly 2.3% of the tested compounds scored in any of these assays.
# CHO-K1 Ca antag: counter-screen for M1 antagonists: effect in parental CHO-K1 cells | ATP-induced calcium, Fluo-8 fluorescence | inhibition, % at 3 µM | 360,000 tested, 0.6% active | AID 602250;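 active = inhibition above a per-plate cutoff, the plate's mean sample inhibition plus 3 SD, cut at about 24% in these data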
# CHRM1 PAM: positive allosteric modulators of human M1 muscarinic receptor; P11229; CHO-K1 hM1, Fluo-8 calcium fluorescence, ACh EC20; 0% = ACh EC20, 100% = maximal ACh; activation, % at 3 µM; 360,000 tested, 0.088% active; AID 588819; in the data active = activation above about 19%, passing the limit was not always enough
# Target sequence (P11229 whole entry, looked up): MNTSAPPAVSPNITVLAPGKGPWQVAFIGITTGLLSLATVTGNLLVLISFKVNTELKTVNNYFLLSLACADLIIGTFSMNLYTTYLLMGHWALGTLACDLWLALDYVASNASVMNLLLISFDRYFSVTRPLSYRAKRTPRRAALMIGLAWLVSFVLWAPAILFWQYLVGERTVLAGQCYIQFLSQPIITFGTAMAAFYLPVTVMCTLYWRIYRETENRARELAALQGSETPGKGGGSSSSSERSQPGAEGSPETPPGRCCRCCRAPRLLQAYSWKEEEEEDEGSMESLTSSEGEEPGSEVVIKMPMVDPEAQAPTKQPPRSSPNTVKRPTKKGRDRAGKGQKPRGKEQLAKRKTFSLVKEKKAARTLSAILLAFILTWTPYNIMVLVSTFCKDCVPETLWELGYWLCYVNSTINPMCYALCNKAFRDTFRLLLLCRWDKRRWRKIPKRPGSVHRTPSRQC
# CHO-K1 Ca PAM: counter-screen for M1 PAMs: effect in parental CHO-K1 cells | ATP EC20, Fluo-8 calcium fluorescence; 0% at ATP EC20, 100% at ATP max | activation, % at 3 µM | 360,000 tested, 0.02% active | AID 602247;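 active = activation above the run cutoff, the mean activation of all test compounds plus 3 SD, cut at about 40% in these data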;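 note: peak over basal fluorescence ratio in a 140 s read after ATP addition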
# M1 ag: human M1 muscarinic receptor agonism. AID 588814. CHO-K1 hM1, Fluo-8 calcium fluorescence, agonist mode; 0% DMSO, 100% acetylcholine EC100. activation, % at 3 µM. 360,000 tested, 0.33% active;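 active = activation above the run's mean compound activation plus 3 SD, cut at about 16% in these data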;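 note: peak over basal fluorescence ratio within a 140 s kinetic read after compound addition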
# CHO-K1 Ca ag: nonselective activator or artifact in parental CHO-K1 cells. Fluo-8 calcium fluorescence; scaled to maximal ATP response, vehicle zero. activation, % at 3 µM. 360,000 tested, 0.48% active. AID 602248; in the data active = activation above about 15%;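 note: untransfected CHO-K1 host cells lacking M1 receptor as counterscreen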
# M1 antag: blocks human M1 muscarinic receptor; inhibition, % at 3 µM; 360,000 tested, 1.3% active; P11229; CHO-K1 hM1, Fluo-8 calcium fluorescence, ACh EC80 antagonist;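 active = percent inhibition above its own plate's cutoff, namely the mean of that plate's compound wells plus 3 SD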;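 note: peak over basal fluorescence ratio during 140 s after agonist addition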
# Numbers stand for hits; – = inactive; · = no result given.
SMILES,CHO-K1 Ca antag,CHRM1 PAM,CHO-K1 Ca PAM,M1 ag,CHO-K1 Ca ag,M1 antag
Cc1cc(C)c(NC(=O)C2CCCN2CCC(C)C)c(C)c1 (stereo unspecified),–,–,–,–,–,–
O=S1(=O)N[C@@H](Cc2ccccc2)COc2cccc(N3CCSCC3)c21,–,·,–,·,–,·
CSc1nc2c(c(=O)[nH]1)C(c1ccc(F)cc1)CC(=O)N2 (stereo unspecified),–,–,–,–,–,–
C=CCn1c(=S)[nH]c2cc(C(=O)Nc3ccc(F)cc3)ccc2c1=O,–,–,–,–,–,22.6
Cc1cccc(C)c1NC(=S)N(CCCN1CCOCC1)Cc1cccnc1,–,–,–,–,–,–
COc1ccc(CC(=O)Nc2nc(C)cs2)cc1,–,–,–,–,16,–
CCOc1cc(C(=O)NC(CC(=O)O)c2ccc(OC3CCCC3)cc2)cc(OCC)c1OCC (stereo unspecified),32,–,–,–,–,–
COC(=O)C1=CN(Cc2ccccc2)C=C(C(=O)OC)C1c1ccc(O)c(OC)c1,25,–,–,–,–,–
COc1ccc(S(=O)(=O)N(C)C[C@@H]2Oc3c(NS(C)(=O)=O)cccc3C(=O)N([C@@H](C)CO)C[C@H]2C)cc1,–,–,–,–,–,–
COc1ccccc1C(CNC(=O)C(C)Oc1ccc(Br)cc1)N1CCCC1 (stereo unspecified),–,–,–,–,–,31
COc1cc(OC)cc(C(=O)N(Cc2ccco2)c2c(N)n(Cc3ccccc3)c(=O)[nH]c2=O)c1,–,–,–,–,–,–
COc1cccc(NC(=O)CN(C)C(=O)c2ccc(Cl)c(S(=O)(=O)N3CCCCCC3)c2)c1,–,–,–,–,–,–
CN(C)CCCC1(O)c2ccccc2C=Cc2ccccc21,–,–,–,–,–,73
COc1ccc(-c2nnc(SCC(=O)c3ccc(O)cc3O)o2)cc1,–,–,–,–,–,–
O=S(=O)(c1ccc(N2CCCCCC2)nc1)N1CCCC1,–,–,–,–,–,70
CCN(CC(=O)Nc1ccc(OC)cc1)C(=O)c1ccc(NS(=O)(=O)c2ccc(C(C)=O)cc2)cc1,–,–,–,–,–,–
CSc1ncccc1C(=O)OCC(=O)N1CC(=O)Nc2ccccc21,–,–,–,–,–,–
CCCN1CCc2c(sc(NC(=O)C3CCN(S(=O)(=O)c4cccs4)CC3)c2C(N)=O)C1,29,–,–,–,–,53
Cc1cc(C)cc(NS(=O)(=O)c2cc(Br)cnc2N)c1,–,–,–,–,–,–
O=C(Cc1ccccc1)Nc1ccc(NC(=O)c2ccco2)nc1,24.9,–,–,–,–,–
C=CCN(C(=O)CCC(=O)Nc1cc(C)on1)C(C(=O)NC1CCCC1)c1cccnc1 (stereo unspecified),24,–,–,–,–,–
O=C(CCc1nc(-c2ccccc2F)no1)Nc1ccc(Oc2ccccc2)cc1,24.4,–,–,–,–,–
COC(C(=O)N1CCC(CCC(=O)Nc2ccccc2)CC1)c1ccccc1 (stereo unspecified),–,–,–,–,–,–
O=C(NCc1ccccn1)c1ccccc1OCc1ccc(F)cc1,–,–,–,–,–,–
CCOC(=O)NN1C(=O)c2ccccc2NC1c1ccc(N(C)C)cc1 (stereo unspecified),–,–,–,17,–,–
SMILES,CHO-K1 Ca antag,CHRM1 PAM,CHO-K1 Ca PAM,M1 ag,CHO-K1 Ca ag,M1 antag
COc1ccc(NC(=O)c2cc(-c3ccccn3)nc3ccccc23)cc1S(=O)(=O)N(C)C,–,–,–,–,–,33.6
COc1ccc(NC(=O)CCCNC(=O)Cn2cnc3sc(C)c(C)c3c2=O)c(OC)c1,–,–,–,–,–,22
O=C(CSc1ccsc1[N+](=O)[O-])NC1CCCC1,26,–,–,–,–,–
CN1CCN(CC#CCC(O)(c2ccccc2)C2CCCC2)CC1 (stereo unspecified),–,–,–,–,–,34
CC12CCC(=O)N1C(C(=O)NNC(=O)COc1ccc(Br)cc1)CS2 (stereo unspecified),–,–,–,–,–,33
OC(c1ccc(F)cc1)c1nc(-c2cc3ccccc3o2)cs1 (stereo unspecified),–,–,–,–,–,–
COC(=O)CC1OCC=C2CN3CCC45C6=CC(=O)C(=O)C([N+](=O)[O-])=C6NC4C1C2CC35 (stereo unspecified),–,–,–,–,–,–
Cc1ccc(-c2c(C(=O)N/N=C/c3ccsc3)nnn2-c2nonc2N)cc1,–,–,–,41,17,–
Cc1ccc(OCCCn2c(=O)sc3ccccc32)cc1,24,–,–,–,–,–
